These results are taken from PubChem BioAssay (NCI).

The structures appear in SMILES notation. This is part of a sample that, as a whole, favours compounds with a hit. Of some 83,000 tested, about 20% had one in any assay.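 Single-concentration screen, 48 h exposure, 96-well plates. Endpoint: percent growth. Below 10 = active.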 The source made the active and inactive calls.

This assay relates to HL-60(TB) leukemia. Nature of the assay: NCI-60 one-dose screen, 48 h (100 = growth as untreated, 0 = no growth, -100 = all killed). To be noted: 10 µM unless noted.
Regarding `Cc1cc2nc3c4cc(Cl)ccc4n(CCN(C)C)c3nc2cc1C`, the growth was 20% (inactive). For `Cn1cc(-c2nonc2-c2cn(C)c3ccc(F)cc23)c2ccccc21` the value was -24.3% (active); for `CCCN1C(=O)/C(=c2\sc3n(c2=O)C2C(NN=3)N(CC)C(=O)N2CC)c2ccccc21` (stereo not given), -40.8% (active).

For `COc1cc(OC)c(/C=C/c2c3ccccc3cc[n+]2C)c(OC)c1`, the growth was -25.1% (active). Regarding `O=C1c2cccc3cccc(c23)C(=O)N1Nc1nc(N2CCOCC2)nc(N2CCN(c3ccccc3)CC2)n1`, the growth was 56.3% (inactive). In the case of `Cc1ccc(/C=C/C(=O)Nc2ncc(Cc3ccc(F)cc3)s2)o1`, the growth was 2.75% (active). For `C/C=C/CSC(C)(C)C(=O)NC` the value was 98.7% (inactive). For `CCC(=O)C1C(=O)c2ccccc2C1=O` the value was 75.3% (inactive); for `COc1cc(-c2nc3sc(C)cn3c2/C=C2\C(=O)Nc3ccccc32)c(Br)c(OC)c1OC`, -7.35% (active); for `C=C(CNCCO)[C@@H]1CC[C@]2(CO)CC[C@]3(C)[C@H](CC[C@@H]4[C@@]5(C)CCC(NCCO)C(C)(C)[C@@H]5CC[C@]43C)[C@@H]12` (stereo not given in full), 66.2% (inactive). The value for `CCC(C)NCC(=O)O` (stereo not given) was 100% (inactive); that for `N#Cc1c(NC(=O)c2cccc(C(F)(F)F)c2)sc2c1CCC(=O)C2` was -8.73% (active); that for `c1ccc(C(CC2=NCCCN2)c2ccccc2)cc1` was 71% (inactive). Consider `Cc1ccccc1C[P+](c1ccccc1)(c1ccccc1)c1ccccc1`, for which the growth was 1.16% (active). As for `N#CC1C(=O)NC(c2ccccc2[N+](=O)[O-])c2sc3c(F)cccc3c21` (stereo not given), the growth was 82.3% (inactive).
